Data as given in PubChem BioAssay (Tox21).
Inconclusive results are not listed. Where a call stands in place of a potency, no number is given. Calls of active or inactive are those of the source. Calls come from the whole dose curve; as a rule, active = well fitted cell-killing curve with a large enough effect in the repeat runs; inconclusive = weak or mixed curves, or effect the other way; inactive = flat fitted curve, though single readings scatter.

What was measured:
[1] = cAMP Responsive Elements (CRE) small molecule antagonists, cell-based qHTS assay: qHTS cell viability counter screen (AID 2060913); note: nearly all actives have a fitted effect of over 40% in size
Procedure, shortened: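 Cytotoxicity read in the same wells as the CRE-bla HEK293T antagonist assay: after 3 h compound with 0.25 uM NKH477 final and 2 h beta-lactamase substrate, CellTiter-Glo luminescence measured.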

[2] = cAMP Responsive Elements (CRE) small molecule agonists, cell-based qHTS assay: qHTS cell viability counter screen (AID 2060914);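 note: viability read after 3 h of compound exposure; nearly all actives have a fitted effect of over 50% in size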
Procedure, shortened: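 Cells are seeded and incubated 18 h, treated with compounds in DMSO for 3 h, read for the bla reporter, then given CellTiter-Glo; luminescence is measured after 30 min at room temperature.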

Row | Structure (SMILES) | Potency [1] | Potency [2]
1 | COc1ccc2nc(N)sc2c1 | inactive | inactive
2 | CC(C)c1ccc(C#N)cc1 | inactive | inactive
3 | O=C(O)c1ccc(C(=O)O)c(C(=O)O)c1 | inactive | inactive
4 | CC(C)c1ccccc1 | inactive | inactive
5 | NC(=S)N/N=C/c1cccnc1 | inactive | inactive
6 | CC(=O)Nc1ccc(S(=O)(=O)Nc2ccc([N+](=O)[O-])cc2)cc1 | inactive | inactive
7 | Clc1ccc2c(Cl)ccnc2c1 | inactive | inactive
8 | CC1=C2[C@@H]([C@H](C)CC[C@H]2/C=C(\C)C(=O)O)[C@H](O)C1 | inactive | inactive
9 | CS(=O)(=O)c1ccc([C@@H](O)[C@@H](CO)NC(=O)C(Cl)Cl)cc1 | inactive | inactive
10 | C[N+]1(C)CCC(=C(c2ccccc2)c2ccccc2)CC1 | inactive | inactive
11 | O=CC1CC=CCC1 (configuration not stated) | inactive | inactive
12 | O=C1CCCCCCCCCCC(=O)OCCO1 | inactive | inactive
13 | CCN(CC)C(=O)N1CCN(C)CC1 | inactive | inactive
14 | CCc1oc2ccccc2c1C(=O)c1cc(Br)c(O)c(Br)c1 | inactive | inactive
15 | CCCCCCCCCCCCN1CCCCCC1=O | inactive | inactive
16 | CC/C=C\CCO | inactive | inactive
17 | O=C1OC(=O)C2C3C=CC(C3)C12 (configuration not stated) | inactive | inactive
18 | O=C(O)C(c1ccc(Cl)cc1)c1ccc(Cl)cc1 | inactive | inactive
19 | CCC(C(=O)OCCOCCN(CC)CC)c1ccccc1 (configuration not stated) | inactive | inactive
20 | O=C(Nc1cccc(Cl)c1)OCC#CCCl | inactive | inactive
21 | Cc1scc2c1N(C(=O)CN1CCN(C)CC1)c1ccccc1NC2=O | inactive | inactive
